The values that follow come from PMC7862700, “An all-to-all approach to the identification of sequence-specific readers for epigenetic DNA modifications on cytosine”.

Common to all, as to assay: DAPPL (digital affinity profiling via proximity ligation, sequencing); 10 mM Tris-HCl pH 7.5, 50 mM NaCl, 1 mM DTT, 4% glycerol, room temperature, 30 min; GST-TFs on glutathione beads, 16-mer random dsDNA library, 0.1% formaldehyde crosslink after washing; high values mean tight binding
What all share (details): protein: recombinant; tags: N-terminal GST; dsDNA, one strand shown

Test [1] concerns the target T1, ERF (Homo sapiens, UniProt P50548 1-548).
T1 sequence: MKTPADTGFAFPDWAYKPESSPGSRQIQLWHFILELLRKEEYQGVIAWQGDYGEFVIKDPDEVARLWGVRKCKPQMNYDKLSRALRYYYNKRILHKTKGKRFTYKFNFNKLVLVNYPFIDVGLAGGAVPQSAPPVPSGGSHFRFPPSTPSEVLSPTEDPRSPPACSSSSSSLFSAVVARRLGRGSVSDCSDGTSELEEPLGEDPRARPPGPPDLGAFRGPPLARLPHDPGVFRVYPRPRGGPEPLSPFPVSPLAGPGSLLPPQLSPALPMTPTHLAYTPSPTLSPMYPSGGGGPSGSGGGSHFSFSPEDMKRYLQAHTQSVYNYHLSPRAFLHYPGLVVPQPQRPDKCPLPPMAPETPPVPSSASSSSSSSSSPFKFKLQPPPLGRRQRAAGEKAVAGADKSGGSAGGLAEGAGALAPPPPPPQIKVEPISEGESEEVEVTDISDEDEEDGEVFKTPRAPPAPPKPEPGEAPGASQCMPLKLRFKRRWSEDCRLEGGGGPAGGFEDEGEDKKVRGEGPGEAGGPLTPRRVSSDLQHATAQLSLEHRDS
The method, boiled down: (§1)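 Pools of DNA-barcoded human transcription factors, expressed in yeast as GST fusions on glutathione beads and combined with a tag-only sample, were incubated with 200 nmole of a 16-mer random double-stranded DNA library. Incubation took 30 min at room temperature in Tris/NaCl/DTT/glycerol buffer and was followed by washing, 0.1% formaldehyde crosslinking, proximity ligation (BsaI/T4 ligase, 1 h, 37 °C), PCR amplification and sequencing on an Illumina NextSeq500. Binding signal is the ratio of a hexamer's read frequency for a factor to its frequency for the tag-only sample.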

Test [2] has as its target T2, ETV3L (Homo sapiens, UniProt Q6ZN32 1-361).
T2 sequence: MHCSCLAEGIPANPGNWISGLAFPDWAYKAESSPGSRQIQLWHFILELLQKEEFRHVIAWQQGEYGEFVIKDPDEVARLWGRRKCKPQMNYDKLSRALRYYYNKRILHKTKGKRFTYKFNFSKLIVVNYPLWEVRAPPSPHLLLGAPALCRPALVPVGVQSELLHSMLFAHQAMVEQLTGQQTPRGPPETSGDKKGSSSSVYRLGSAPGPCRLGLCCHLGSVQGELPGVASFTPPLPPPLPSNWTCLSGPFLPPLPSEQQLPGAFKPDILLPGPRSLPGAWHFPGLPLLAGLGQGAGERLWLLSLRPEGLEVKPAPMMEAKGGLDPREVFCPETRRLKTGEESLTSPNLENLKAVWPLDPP
In short, it runs like this: as §1

The target of test [3] is T3, ETS2 (Homo sapiens, UniProt P15036 1-469).
T3 sequence: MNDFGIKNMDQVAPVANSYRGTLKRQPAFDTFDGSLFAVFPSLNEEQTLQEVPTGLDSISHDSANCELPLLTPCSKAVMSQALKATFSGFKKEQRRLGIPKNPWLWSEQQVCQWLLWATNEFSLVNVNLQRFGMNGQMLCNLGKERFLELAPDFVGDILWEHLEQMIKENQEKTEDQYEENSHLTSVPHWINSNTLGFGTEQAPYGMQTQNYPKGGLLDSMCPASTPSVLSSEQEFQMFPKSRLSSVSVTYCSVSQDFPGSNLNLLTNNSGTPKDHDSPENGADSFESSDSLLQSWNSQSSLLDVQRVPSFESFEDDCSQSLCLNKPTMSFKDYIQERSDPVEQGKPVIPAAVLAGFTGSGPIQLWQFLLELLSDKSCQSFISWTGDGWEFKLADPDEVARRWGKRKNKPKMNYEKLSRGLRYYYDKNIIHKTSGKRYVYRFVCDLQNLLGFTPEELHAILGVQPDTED
In short, it runs like this:
as §1

Test [4] addresses T4, SPDEF (Homo sapiens, UniProt O95238 1-335).
T4 sequence: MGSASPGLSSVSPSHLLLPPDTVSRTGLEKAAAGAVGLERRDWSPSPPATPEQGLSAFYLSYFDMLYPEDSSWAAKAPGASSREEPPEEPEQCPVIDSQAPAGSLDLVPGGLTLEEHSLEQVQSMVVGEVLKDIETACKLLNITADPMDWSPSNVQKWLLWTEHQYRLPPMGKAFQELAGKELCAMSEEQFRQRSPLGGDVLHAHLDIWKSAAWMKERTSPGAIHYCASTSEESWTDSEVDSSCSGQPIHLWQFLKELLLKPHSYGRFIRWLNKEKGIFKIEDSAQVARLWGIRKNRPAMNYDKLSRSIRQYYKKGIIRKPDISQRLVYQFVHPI
The method, boiled down:
as §1

Test [5] has as its target T5, ETV7 (Homo sapiens, UniProt Q9Y603 1-341).
T5 sequence: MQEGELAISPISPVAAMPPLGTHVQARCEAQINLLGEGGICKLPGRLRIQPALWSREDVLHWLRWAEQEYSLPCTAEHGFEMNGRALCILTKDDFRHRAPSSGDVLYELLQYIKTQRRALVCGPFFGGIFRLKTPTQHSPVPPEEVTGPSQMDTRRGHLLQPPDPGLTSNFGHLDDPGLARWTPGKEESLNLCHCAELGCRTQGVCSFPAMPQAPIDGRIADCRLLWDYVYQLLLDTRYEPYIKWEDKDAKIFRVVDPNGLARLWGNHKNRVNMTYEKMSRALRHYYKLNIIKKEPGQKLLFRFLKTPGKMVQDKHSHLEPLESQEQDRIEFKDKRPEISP
In short, it runs like this:
as §1

The target in test [6] is T6, ELF5 (Homo sapiens, UniProt Q9UKW6-2 1-255).
T6 sequence: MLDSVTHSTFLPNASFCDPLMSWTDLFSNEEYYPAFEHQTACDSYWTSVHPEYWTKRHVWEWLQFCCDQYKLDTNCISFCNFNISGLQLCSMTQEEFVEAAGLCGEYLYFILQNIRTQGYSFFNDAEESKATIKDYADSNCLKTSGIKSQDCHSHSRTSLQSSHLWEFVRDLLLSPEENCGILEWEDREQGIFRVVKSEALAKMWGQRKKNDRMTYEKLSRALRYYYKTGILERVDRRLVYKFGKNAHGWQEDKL
The method, boiled down: as §1

Test [7] concerns the target T7, ETV3 (Homo sapiens, UniProt P41162-2 1-143).
T7 sequence: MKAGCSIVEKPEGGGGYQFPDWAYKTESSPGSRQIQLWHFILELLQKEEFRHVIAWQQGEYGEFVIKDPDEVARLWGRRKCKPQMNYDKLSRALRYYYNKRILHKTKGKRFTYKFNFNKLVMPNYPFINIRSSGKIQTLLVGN
In short, it runs like this: as §1

Test [8] has as its target ETV6 (Homo sapiens, UniProt P41212 1-452). The method, boiled down:
as §1

Sequence of ETV6 (P41212 whole entry): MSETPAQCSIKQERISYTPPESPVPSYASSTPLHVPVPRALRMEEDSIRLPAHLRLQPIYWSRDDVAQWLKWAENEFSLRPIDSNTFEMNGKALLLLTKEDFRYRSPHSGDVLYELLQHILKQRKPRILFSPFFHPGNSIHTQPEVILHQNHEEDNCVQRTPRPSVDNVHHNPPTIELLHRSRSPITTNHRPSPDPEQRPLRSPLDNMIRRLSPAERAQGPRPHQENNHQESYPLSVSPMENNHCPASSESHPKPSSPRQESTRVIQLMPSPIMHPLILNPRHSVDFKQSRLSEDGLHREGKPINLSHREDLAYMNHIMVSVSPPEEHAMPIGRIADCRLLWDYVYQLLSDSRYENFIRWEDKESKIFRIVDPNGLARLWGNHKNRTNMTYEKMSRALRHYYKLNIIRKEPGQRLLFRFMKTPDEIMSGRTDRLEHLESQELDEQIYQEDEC

For ATTCCA, the binding signal in test [1] is 1.14 fold enrichment (6-mer frequency, TF over GST control); in test [2], 1.31 fold enrichment (6-mer frequency, TF over GST control); in test [3], 1.15 fold enrichment (6-mer frequency, TF over GST control); in test [4] it was 1.11 fold enrichment (6-mer frequency, TF over GST control); in test [5] it was 1.1 fold enrichment (6-mer frequency, TF over GST control); in test [6], 1.15 fold enrichment (6-mer frequency, TF over GST control). The binding signal in test [7] is 1.15 fold enrichment (6-mer frequency, TF over GST control); in test [8], 1.19 fold enrichment (6-mer frequency, TF over GST control).
As to AAAAGA, the binding signal in test [1] was 1.24 fold enrichment (6-mer frequency, TF over GST control); in test [2] it was 1.1 fold enrichment (6-mer frequency, TF over GST control); in test [3], 1.22 fold enrichment (6-mer frequency, TF over GST control); in test [4] it was 1.1 fold enrichment (6-mer frequency, TF over GST control); in test [5] it was 1.1 fold enrichment (6-mer frequency, TF over GST control); in test [6] it was 1.13 fold enrichment (6-mer frequency, TF over GST control). For the same sequence, the binding signal in test [7] is 1.07 fold enrichment (6-mer frequency, TF over GST control); in test [8], 1.21 fold enrichment (6-mer frequency, TF over GST control).
TTGCGG: the binding signal in test [1] is 1.25 fold enrichment (6-mer frequency, TF over GST control); in test [2], 1.3 fold enrichment (6-mer frequency, TF over GST control); in test [3], 1.21 fold enrichment (6-mer frequency, TF over GST control); in test [4] it was 1.24 fold enrichment (6-mer frequency, TF over GST control); in test [5] it was 1.29 fold enrichment (6-mer frequency, TF over GST control); in test [6], 1.24 fold enrichment (6-mer frequency, TF over GST control). Also, the binding signal in test [7] is 1.34 fold enrichment (6-mer frequency, TF over GST control); in test [8], 1.41 fold enrichment (6-mer frequency, TF over GST control).
For the sequence TGTCTA, the binding signal in test [1] was 1.21 fold enrichment (6-mer frequency, TF over GST control); in test [2], 1.08 fold enrichment (6-mer frequency, TF over GST control); in test [3], 1.18 fold enrichment (6-mer frequency, TF over GST control); in test [4] it was 1.2 fold enrichment (6-mer frequency, TF over GST control); in test [5] it was 1.28 fold enrichment (6-mer frequency, TF over GST control); in test [6] it was 1.24 fold enrichment (6-mer frequency, TF over GST control). Moreover, the binding signal is 1.23 fold enrichment (6-mer frequency, TF over GST control) in test [7] and 1.07 fold enrichment (6-mer frequency, TF over GST control) in test [8].
Take CCCCAC: the binding signal in test [1] was 1.14 fold enrichment (6-mer frequency, TF over GST control); in test [2] it was 1.28 fold enrichment (6-mer frequency, TF over GST control); in test [3], 1.22 fold enrichment (6-mer frequency, TF over GST control); in test [4], 1.2 fold enrichment (6-mer frequency, TF over GST control); in test [5], 1.11 fold enrichment (6-mer frequency, TF over GST control); in test [6], 1.19 fold enrichment (6-mer frequency, TF over GST control). For the same sequence, the binding signal was 1.2 fold enrichment (6-mer frequency, TF over GST control) in test [7] and 1.1 fold enrichment (6-mer frequency, TF over GST control) in test [8].
Consider GTTACA, for which the binding signal is 1.24 fold enrichment (6-mer frequency, TF over GST control) in test [1]; 1.06 fold enrichment (6-mer frequency, TF over GST control) in test [2]; 1.2 fold enrichment (6-mer frequency, TF over GST control) in test [3]; 1.21 fold enrichment (6-mer frequency, TF over GST control) in test [4]; 1.12 fold enrichment (6-mer frequency, TF over GST control) in test [5]; 1.14 fold enrichment (6-mer frequency, TF over GST control) in test [6]. The binding signal in test [7] was 1.09 fold enrichment (6-mer frequency, TF over GST control); in test [8], 1.07 fold enrichment (6-mer frequency, TF over GST control).
For the sequence CCCTGC, the binding signal in test [1] was 1.18 fold enrichment (6-mer frequency, TF over GST control); in test [2], 1.18 fold enrichment (6-mer frequency, TF over GST control); in test [3], 1.12 fold enrichment (6-mer frequency, TF over GST control); in test [4], 1.11 fold enrichment (6-mer frequency, TF over GST control); in test [5] it was 1.22 fold enrichment (6-mer frequency, TF over GST control); in test [6] it was 1.2 fold enrichment (6-mer frequency, TF over GST control). Moreover, the binding signal in test [7] was 1.22 fold enrichment (6-mer frequency, TF over GST control); in test [8] it was 1.2 fold enrichment (6-mer frequency, TF over GST control).
Consider CTACAA, for which the binding signal is 1.05 fold enrichment (6-mer frequency, TF over GST control) in test [1]; 1.15 fold enrichment (6-mer frequency, TF over GST control) in test [2]; 1.16 fold enrichment (6-mer frequency, TF over GST control) in test [3]; 1.14 fold enrichment (6-mer frequency, TF over GST control) in test [4]; 1.01 fold enrichment (6-mer frequency, TF over GST control) in test [5]; 1.16 fold enrichment (6-mer frequency, TF over GST control) in test [6]. For the same sequence, the binding signal is 1.1 fold enrichment (6-mer frequency, TF over GST control) in test [7] and 1.18 fold enrichment (6-mer frequency, TF over GST control) in test [8].
For the sequence TCATTA, the binding signal is 1.19 fold enrichment (6-mer frequency, TF over GST control) in test [1]; 1.08 fold enrichment (6-mer frequency, TF over GST control) in test [2]; 1.1 fold enrichment (6-mer frequency, TF over GST control) in test [3]; 1.06 fold enrichment (6-mer frequency, TF over GST control) in test [4]; 1.16 fold enrichment (6-mer frequency, TF over GST control) in test [5]; 1.09 fold enrichment (6-mer frequency, TF over GST control) in test [6]. In addition, the binding signal was 1.12 fold enrichment (6-mer frequency, TF over GST control) in test [7] and 1.06 fold enrichment (6-mer frequency, TF over GST control) in test [8].
